Experimental data published in the supplement of paper PMC10681739.

The sequences below were run against T1, ETS1 (UniProt P14921) (assay: ETS1 binding intensity (PBM fluorescence), ETS1 alone (arbitrary fluorescence units); higher = stronger binding). Settings: ETS1 concentration 1 nM; RUNX1 concentration 0 nM.
T1 sequence: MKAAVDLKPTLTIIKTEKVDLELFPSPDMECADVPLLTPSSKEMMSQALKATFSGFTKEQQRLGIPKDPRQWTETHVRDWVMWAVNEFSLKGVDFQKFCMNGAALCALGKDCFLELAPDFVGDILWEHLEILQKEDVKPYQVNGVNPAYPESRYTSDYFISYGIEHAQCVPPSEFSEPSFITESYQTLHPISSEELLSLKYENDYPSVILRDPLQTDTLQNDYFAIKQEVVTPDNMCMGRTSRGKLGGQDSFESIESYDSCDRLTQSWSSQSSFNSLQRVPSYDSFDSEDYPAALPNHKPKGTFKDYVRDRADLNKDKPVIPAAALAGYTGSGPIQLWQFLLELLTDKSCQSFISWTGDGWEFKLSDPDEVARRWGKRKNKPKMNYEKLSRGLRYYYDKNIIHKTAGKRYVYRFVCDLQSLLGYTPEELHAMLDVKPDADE
Protocol: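 Cooperative genomic-context PBM: 36-bp genomic probes with neighbouring ETS1 and RUNX1 sites, double-stranded on Agilent 4x180k arrays. Full-length recombinant human ETS1 (1 nM) was incubated alone or with RUNX1 (25 nM) and detected with anti-ETS1 antibody plus Alexa488 secondary. Value is the median fluorescence intensity over 4 replicate spots; the ETS1+RUNX1 data were normalised to the ETS1-only data using probes without RUNX1 sites. The 36-bp variable region sits on the array probe with constant linker/primer flanks that are not printed.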

| Sequence | ETS1 binding intensity |
| --- | --- |
| TGTGATAAGGATGTTCGTGTGCCTTGTGGTCAGGTG | 623 |
| TCCCCTCTCCCCATCCGCCCGAGACCACAGCCACTC | 592 |
| GCCCTGACCCACATCCTGCCGCAGCCTGCTTGTCCT | 979 |
| GAAAAATGAAGTTTCCGCAGTAACCACAACACAGCC | 556 |
| TGAGCAAGTTCCTTCCTGTCTGTGGTCCAGGGTTTA | 757 |
| GCTGACCCGGAAGCGCTCGTGACCACCATCTCCGAC | 1760 |
| CCCAGGGCAGGAAGGGCCAAACCGCTACTGCCACTG | 882 |
| CTGGGGCTGAGGGAGGGATGTGGTGGGGCCCAGGCT | 411 |
| GCCACATATTTCCTGTGACAACCCTGTGGTGTGGCT | 641 |
| AGGTGTACTTTCCGGGTGCAGACCGCGAATGGATCG | 383 |
| CAGACAGGAGGCGGATGTGGGTGGCGCAGAATGAGC | 1820 |
| CAACAAGAGGAAATCAGAAACACTGAAGCCACAGCT | 420 |
| AGGTTCTCCAGAGGAGGAAGTGGTTTGCTGCAGGCT | 2450 |
| GTCCCCCGGAACCGTCTCCTCCCCCGCACGCGCCGC | 516 |
| GGGGTCAGGAAATGGGTGTGCCGCGGGTAAGGCGCT | 949 |
| CCCAGCCCTGCTGCCGGATGTGGTGAGGCCCAGGTG | 5030 |
| TAAACCCTGCTTCCTGTCCCTGCGCCCCACAAGGAG | 1290 |
| TGACGGCCAGGAAGCCTGAAGCCGCAGGGGCCGCCG | 345 |
| CACTTCCTGTCAAAGCCAGTTCCTTAACCGCTTAGG | 1610 |
| GCGCGGGCAACTTCCGGTGTGGGTGACGAGTGGTGG | 10900 |

| Sequence | ETS1 binding intensity |
| --- | --- |
| CTATATCACATCCTTTCTCTGACCGCGCTGACTTCG | 452 |
| CGAACGCCGGACGTTCTGGGCACGTGACCGCCACCC | 643 |
| GGACCGGAAGTTAAGGCGTTCGCGGCGTGTGGTAAG | 8560 |
| AGCGGCTTCCTGCTGGGCTTTTGCACTCCCCACAAC | 510 |
| CGGGGCATGCCGGACGCTGTGGTCCTGAAGGCCTGG | 536 |
| GAAAGCTGCACTATTTCCTGAGGTTAGAGGTTTAAA | 522 |
| ACGAGGTTGGCCTCATCCGGTGGTTTTCGCAGCACG | 1290 |
| ACGCTGGAATCGCGGAAACCGCCGGTGCACGTTGGA | 531 |
| CAGGCCTGTGATTTCCTCTGAGTGGTTTTCTTGGCC | 465 |
| CTCACAACTCGCGTCCGGCGGAGACCACAATTCCCG | 412 |
| CTGTGGCCTAGAAGCTTCCTGCCGCAGCTCTGAGGA | 534 |
| CCTTCCTTCCGGGGTCGGCCCCGCCCGCAAGCGCCG | 441 |
| CCGGGCGCCACTTCCGGTCCCCGTGGTCACGTGACC | 14800 |
| CACCAGGACGCAACAGGAAACCACAAAGGCCTGAGA | 2390 |
| GAGTGGGCGGAAATCCGTGCCTGGCAGACCACAAAG | 1320 |
| TGCCCTGACTTCCTGGTCCTGTGGTCAAGGATGGGG | 1340 |
| CCGTGTCAGTGAGGATGTGGGCTGCCGGGCTGGGCG | 491 |
| GAGGGACAGGATGCCGCCAGGAACCACAAGAGCTTC | 996 |
| ACCAGCAACGGAAATCAGATCTCTTGTGGTTATTAT | 1480 |
| GCAGAAGGATTTCCTGTTTCAGGCAACCACAGCGAC | 1630 |
